# Bioassay records as filed in PubChem BioAssay.
# PINK1 expr mod: modulators of PINK1 expression; PINK1 immunofluorescence, high-content cytometry, 24 h; Potency, µM (series often up to 76.6 µM), for inactives: top-dose activation (PINK1 increase), most hits filed as activators; hit rate 0.2% among 410,000; AID 624263; active = well fitted activation curve with a large enough effect; inconclusive = small, poorly fitted or top-dose-only effect; cell line not stated here; note: % of control where 0% means no effect; nearly all actives have a fitted effect of over 65% in size
#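 A stable cell line was treated with compounds at 5 concentrations for 24 hours, with CCCP as control. PINK1 levels and mitochondrial localization were measured by immunofluorescence with mitochondrial, cell and nuclear markers after fixation, read by laser-scanning cytometry.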
# Nrf2 block: inhibitors of Nrf2 signaling. Potency, µM (top dose mostly 46 µM), inactives show top-dose activity change, negative = inhibition, actives largely listed as inhibitors. hit rate 2.1% among 360,000. A549 ARE-Fluc reporter, luciferase luminescence, 18-24 h. AID 504444; note: % is set by controls: 0 for no effect and ±100 for the full control effect; nearly all actives have a fitted effect of over 60% in size
#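 A549 ARE_Fluc cells (5000/well, 5% FBS OPTI-MEM) pre-incubated 2 h, then treated with compounds 18-24 h at 37C/5% CO2 in concentration-response. CellTiter-Fluor viability read first; BugLite luciferase luminescence after 15 min at room temperature gives Nrf2 activity.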
# Epigenetic reg: derepresses silenced GFP reporter in murine cells; murine LDR cells, GFP reporter derepression, 30 h; Potency, µM (highest dose often 53.9 µM), for inactives: top-dose GFP activation, actives largely listed as activators; hit rate 0.2% among 280,000; AID 1865; note: % of control where 0% means no effect; nearly all actives have a fitted effect of over 60% in size
#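 GFP-positive cell count by laser-scanning cytometry (objects 20–120 um) after 30 h, 37 C compound exposure of murine LDR cells; reporter is CMV-GFP integrated at a silenced locus, inducible by HDAC or DNMT inhibitors.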
# A549 tox: A549 cytotoxicity, counter-screen for Nrf2 inhibitors. hit rate 0.16% among 390,000. A549 ARE-Fluc cells, CellTiter-Fluor viability, 18-24 h. Potency, µM (top dose mostly 46 µM), for the others: at the top dose activity change, negative = cytotoxicity, usual class: inhibitors; note: % is set by controls: 0 for no effect and ±100 for the full control effect
#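 A549 ARE-Fluc cells in 5% FBS OPTI-MEM, 5000 cells/well, rested 2 h then exposed to compounds in concentration-response for 18-24 h at 37 °C. Viability by CellTiter-Fluor fluorescence (Ex 405/Em 525) after 30 min; luciferase luminescence (BugLite, 15 min, RT) read afterwards.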
# Nrf2 activator: activators of Nrf2 (ARE) signaling; AREc32 ARE-luciferase reporter (MCF7-derived line), luminescence, 24 h; Potency, µM (titrated, usually from 46.1 µM), inactives show top-dose activation, most hits filed as activators; hit rate 0.31% among 410,000; note: % of control where 0% means no effect; nearly all actives have a fitted effect of over 65% in size
#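 Steps: seed AREc32_Fluc cells (1000/well, 5% FBS OPTI-MEM); incubate overnight at 37 deg C; add 23 nL compound; incubate 24 hr; add Steady-Glo; hold 30 min RT; read luminescence.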
# * hit, by the source's call; ? = inconclusive; . = no result given; [ ] = remark or other dose. Compounds with a hit are over-represented: about 2.4% of the library has one in this group of screens. Unless noted, calls come from the whole dose curve; as a rule, active = well fitted curve in the direction sought with a large enough effect; inconclusive = small, poorly fitted or top-dose-only effect, or another doubt; inactive = no such curve, though single readings can be large; an effect the other way counts as inactive or inconclusive. Potency is the fitted concentration of half-maximal effect.
SMILES,PINK1 expr mod,Nrf2 block,Epigenetic reg,A549 tox,Nrf2 activator
CCCCOc1ccc(-c2cc(C(F)(F)F)c(C#N)c(SCC(=O)O)n2)cc1,?,-2%,25µM*,-6%,0%
CC(=O)N1c2ccc(S(=O)(=O)NCCc3cccc(C)c3)cc2CC1C (configuration not stated),1%,13µM*,-1%,-1%,4%
NC(=O)C1(N2CCCCC2)CCN(c2ccc3nnc(-c4ccccc4)n3n2)CC1,5%,-18%,0%,0%,4%
CCOc1ccc2ncc3c(-c4ccccc4)nn(CC(=O)Nc4cccc(F)c4)c3c2c1,0%,-8%,1%,5%,1%
COc1ccc(NS(=O)(=O)c2cc(NC(=O)C3CC3)ccc2N2CCOCC2)cc1,3%,-1%,-1%,-14%,2%
COc1cc(NC(=O)C2=CC(c3ccc(F)cc3)=NS(=O)(=O)N2C)cc(OC)c1OC,1%,?,-3%,-8%,7%
COc1ccc(NC2=C(Cl)C(=O)N(CCc3ccccc3)C2=O)cc1,1%,2%,1%,-4%,?
Cc1nonc1CN(C)C(=O)C1CC12CCN(C(=O)/C=C/c1cccc(Cl)c1)CC2 (configuration not stated),0%,.,.,.,.
COc1ccccc1-c1nc(SCC(=O)NCc2ccccc2)c2c(=O)n(C)c(=O)n(C)c2n1,2%,.,-3%,2%,-1%
CN(CC(=O)NCc1ccc(Cl)cc1)S(=O)(=O)c1ccc2[nH]c3c(c2c1)CCCC3,7%,16µM*,-1%,-24%,0%
Cc1cc(NC(=O)Nc2nnc(N(C)C3CCCCC3)s2)ccc1Br,0%,26µM*,-2%,-11%,0%
COc1ccccc1C(=O)N1CCOc2ccc(CN3CCN(Cc4ccccn4)CC3)cc2C1,-1%,.,.,.,.
COc1ccccc1NC(=O)c1ncoc1-c1ccco1,3%,.,-3%,11%,?
COc1cc(NC(=O)COC(=O)c2[nH]c(C)c(C(C)=O)c2C)cc(OC)c1,0%,13µM*,.,-17%,6%
O=C(/C=C/c1cc(Br)ccc1F)OCC(=O)N1CCOCC1,-1%,-2%,.,-3%,11µM*
CC(C)c1ccc2[nH]c(O)c(N=NC(=O)c3cccc(S(=O)(=O)N4CCCCC4)c3)c2c1,1%,18µM*,-1%,?,0%
O=C(N/N=C/C(Br)=C\c1ccccc1)c1ccc2nc[nH]c2c1,4%,-11%,0%,13%,22µM*
COc1ccc(NC(=O)C2CCC2)cc1S(=O)(=O)Nc1cc(C)ccc1Br,0%,21µM*,.,?,0%
CCCCCNC(=O)c1cc2c(=O)n3ccccc3nc2n1C,1%,18µM*,0%,-3%,4%
O=S(=O)(Nc1cccc2cccnc12)c1ccc2ccccc2c1,-1%,5.2µM*,.,-10%,.
CC1CN(CCC(=O)NC(c2cccnc2)C(F)(F)F)Cc2cc(Cl)ccc2O1 (configuration not stated),0%,.,.,.,.
CCCOc1ccc(CNC(=O)Cn2cc3c(n2)-c2c(oc(C(=O)N4CCOCC4)c2C)CC3)cc1,-1%,?,-2%,-3%,0%
CCc1ccc(CNC(=O)c2ccc(-c3nc(CSc4ccc(C)cc4)c(C)o3)cc2)cc1,3%,?,-1%,-4%,-1%
O=[N+]([O-])c1ccc(NS(=O)(=O)c2ccc(Cl)c(Cl)c2)cc1,16µM*,.,.,.,0%
COc1cc(CNc2ncnc3c2[nH]c2ccc(C)cc23)cc(OC)c1,?,15µM*,-1%,-20%,7%
SMILES,PINK1 expr mod,Nrf2 block,Epigenetic reg,A549 tox,Nrf2 activator
COc1ccc(-c2c([C@H]3[C@@H]4C=CCC[C@@]4(C)C(=O)N3Cc3ccccc3)ccc3ccccc23)cc1OC,11%,?,-1%,?,4%
CCc1cc(=O)oc2c(C)c(OCC(=O)N3CCCc4ccccc43)ccc12,-2%,12µM*,-1%,1%,2%
CC(=O)Oc1ccccc1/C=C/c1nc2ccccc2c(=O)o1,-1%,?,.,-9%,-1%
Cc1cc(Br)c(OCc2ccc(C(=O)N/N=C/c3ccc[nH]3)cc2)c(Br)c1,0%,0.52µM*,.,1.3µM*,0%
O=C(CCn1cnc2onc(-c3ccc(F)cc3)c2c1=O)N1CCN(c2cccc(Cl)c2)CC1,1%,?,0%,-3%,6%
CCOc1ccc(NC(=O)/C=C\C(=O)N(c2ccc(C(C)C)cc2)C(C(=O)NCc2ccco2)c2ccc(F)cc2)cc1 (configuration not stated),0%,.,2%,?,7%
COC(=O)c1ccc2nc(-c3ccco3)c(Cc3cccc(F)c3)n2c1,1%,.,.,.,11µM*
O=S(=O)(Nc1cccc2ccccc12)c1cccs1,2%,6%,.,-1%,0%
C=CCn1c(COc2cccc(C)c2C)nnc1SCC(=O)N1CCN(c2ccccc2)CC1,-2%,16µM*,1%,?,1%
COc1cccc(C2(CC(=O)N3CCCOc4c(cccc4OC)C3)CC(=O)N(C)C2=O)c1 (configuration not stated),-1%,.,.,.,.
Cc1cc(C(=O)N2CCCC(C(=O)c3cccc(C(F)(F)F)c3)C2)n[nH]1 (configuration not stated),-2%,18µM*,.,-16%,0%
O=C(Nc1ccc(Cl)cc1)N1CCN(c2ccc3nnc(-c4ccccc4)n3n2)CC1,0%,26µM*,1%,-22%,3%
COc1ccccc1C1CN(CC(=O)N2CCC(N3CCOCC3)CC2)Cc2ccccc2O1 (configuration not stated),-1%,.,.,.,.
N=C1C=CC(=C(c2ccc(N)cc2)c2ccc(N)cc2)C=C1,?,7.3µM*,.,9.2µM*,10%
Cc1cc(Cl)ccc1OCC(=O)N1CCCN(C(=O)COc2ccc(Cl)cc2C)CC1,?,?,10%,?,5%
CCN(CC)c1ccc2cc(-c3nc(-c4cc(OC)c(OC)c(OC)c4)no3)c(=O)oc2c1,2%,1%,13µM*,19%,1%
Cc1cccc2sc(NNC(=O)c3ccc(S(=O)(=O)N4CC(C)CC(C)C4)cc3)nc12 (configuration not stated),40µM*,?,2%,-1%,-3%
COC(=O)[C@@H]1CCCN1C(=O)[C@@H](C)CO,.,.,1%[10.1 µM],.,.
CCN(CC)S(=O)(=O)c1cccc(C(=O)Nc2nc3cc4c(cc3s2)OCCO4)c1,6%[38.3 µM],15µM*,-7%,?,0%
CCc1ccc(Nc2n[n+](-c3ccccc3)c(-c3ccc(SC)cc3)s2)cc1,35µM*,-12%,.,1%,0%
O=C(NCC1CCCO1)NC1(C(F)(F)F)Oc2ccccc2O1 (configuration not stated),-2%,?,2%,?,16µM*
Cc1ccc(S(=O)(=O)Nc2nc3ccccc3nc2Nc2cccc(S(=O)(=O)N3CCCC3)c2)cc1,?,9.2µM*,1%,-13%,-1%
O=C(C1CCCCC1)N1CCOc2ccc(CN3CCN(Cc4ccccn4)CC3)cc2C1,1%,.,.,.,.
